Results reported in PubChem BioAssay (NCI).
The panel holds about 79,000 compounds, 15% with a hit somewhere; the sample as a whole holds those more often. Values without a mark were called inactive. Calls of active or inactive are those of the source. Rule as the data show it: active = growth inhibition above about 70%; inactive = the rest.

Tests used:
[1] = NCI Yeast Anticancer Drug Screen. Data for the rad50 strain (AID 155);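 also: 0% = growth of vehicle-only cultures of the same strain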; settings: S. cerevisiae rad50 strain growth inhibition, hits give high values
Procedure, shortened: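 Vehicle-treated cultures provide the reference for the growth inhibition reported for compound-exposed, repair-deficient yeast.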

[2] = NCI Yeast Anticancer Drug Screen. Data for the mec2-1 strain (AID 157); settings: S. cerevisiae mec2-1 strain, hits give high values
Procedure, shortened: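 Using mec2-1 yeast: add compound, measure growth, express inhibition versus vehicle-treated cultures.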

[3] = NCI Yeast Anticancer Drug Screen. Data for the sgs1 mgt1 strain (AID 161);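 also: 0% = growth of cultures given vehicle only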; settings: S. cerevisiae sgs1 mgt1 strain, hits give high values
Procedure, shortened: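 Growth of a repair-deficient yeast mutant was monitored after compound treatment and expressed as inhibition relative to vehicle-treated cultures.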

[4] = NCI Yeast Anticancer Drug Screen. Data for the cln2 rad14 strain (AID 165);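 also: 0% = growth equal to vehicle treated cultures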; settings: S. cerevisiae cln2 rad14 strain, hits give high values
Procedure, shortened: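 Yeast strain cln2 rad14, bearing defects in cell cycle control and DNA repair, serves as the test system; values reflect growth inhibition compared with vehicle.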

[5] = NCI Yeast Anticancer Drug Screen. Data for the bub3 strain (AID 167); settings: S. cerevisiae bub3 mutant strain, hits give high values
Procedure, shortened: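 Mutant yeast screening strain plus compound; vehicle-treated cultures serve as the 0% inhibition reference.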

[6] = NCI Yeast Anticancer Drug Screen. Data for the mlh1 rad18 strain (AID 175); settings: S. cerevisiae mlh1 rad18 strain growth inhibition, hits give high values
Procedure, shortened: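 Steps: expose repair-defective yeast to compound; measure growth; express inhibition against vehicle-treated controls.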

[7] = at 5.0 µM (retest, dose inferred, filed as 0.5)
[8] = at 50.0 µM (retest, dose inferred, filed as 5.0)

Structure (SMILES)	growth inhibition [1, 7]	growth inhibition [1, 8]	growth inhibition ([1]; at 50.0 µM)	growth inhibition [2, 7]	growth inhibition [2, 8]	growth inhibition ([2]; at 50.0 µM)	growth inhibition [3, 7]	growth inhibition [3, 8]	growth inhibition ([3]; at 50.0 µM)	growth inhibition [4, 7]	growth inhibition [4, 8]	growth inhibition ([4]; at 50.0 µM)	growth inhibition [5, 7]	growth inhibition [5, 8]	growth inhibition ([5]; at 50.0 µM)	growth inhibition [6, 7]	growth inhibition [6, 8]	growth inhibition ([6]; at 50.0 µM)
COc1nc2nc(Cl)cc(C)c2c2ccccc12 (tested in a mixture with another compound)	33%	94% (active)	98.1% (active)	11%	91% (active)	65.2%	8%	76% (active)	52.1%	3%	86% (active)	71.8% (active)	5%	94% (active)	78.5% (active)	17%	93% (active)	54.2%
O=C1O/C(=C2\OC(=O)c3ccccc32)c2ccccc21	9%	22%	-13.4%	0%	0%	7.55%	4%	1%	-28.3%	1%	3%	47.8%	1%	2%	5.25%	16%	-1%	-18.1%
CC1(C)C[C@H]2C=C(C=O)[C@]34C[C@]3(C(=O)OC4O)[C@H]2C1 (some centres not stated)	94% (active)	99% (active)	92.5% (active)	98% (active)	100% (active)	93.6% (active)	98% (active)	100% (active)	93.2% (active)	84% (active)	99% (active)	92.3% (active)	97% (active)	100% (active)	92.3% (active)	96% (active)	97% (active)	90.7% (active)
Cc1nc(-c2ccc(N=Cc3ccc(N(CCOS(C)(=O)=O)CCOS(C)(=O)=O)cc3Cl)cc2)c(C)s1	1%	33%	40.1%	-68%	-1%	13.1%	2%	17%	55.3%	6%	-4%	-9.2%	0%	-1%	-8.8%	4%	37%	73% (active)
NN(c1ccccc1)c1cccc2ccccc12	2%	96% (active)	-16.4%	-1%	97% (active)	3.7%	1%	97% (active)	39.1%	-4%	95% (active)	-23.8%	-1%	96% (active)	75.9% (active)	1%	96% (active)	25.1%
CCOC(=O)C1c2[nH]c3ccccc3c2CCN1C(=O)c1ccc(OC)o1 (configuration not stated)	0%	71% (active)	83.5% (active)	-36%	60%	79.8% (active)	13%	80% (active)	82% (active)	7%	81% (active)	67.7%	-17%	76% (active)	84.3% (active)	-12%	73% (active)	83.2% (active)
CCOC(=O)c1cc(NC(=O)c2cc(NC(=O)c3cc(NC(=O)c4c(-c5ccccc5)noc4C)cn3C)cn2C)cn1C	3%	56%	50.3%	-3%	54%	56.8%	2%	86% (active)	59.1%	-5%	29%	14.8%	-4%	46%	36.1%	0%	67%	51.3%
C(=C\[n+]1ccc2ccccc2c1)/c1ccccc1	-3%	35%	80% (active)	-2%	12%	26.9%	-4%	38%	68.7%	-3%	-3%	42.5%	-5%	27%	8%	10%	10%	74.9% (active)
Cc1ccc(-c2c(C#N)c(S)n(NS(=O)(=O)c3ccccc3)c(=O)c2C#N)cc1	28%	89% (active)	60.1%	12%	91% (active)	80% (active)	32%	94% (active)	83.8% (active)	47%	64%	29.4%	53%	94% (active)	71.2% (active)	16%	66%	75.6% (active)
CC(=O)c1ccc([N+](=O)[O-])o1	19%	98% (active)	96.5% (active)	22%	99% (active)	92.2% (active)	11%	61%	91.3% (active)	0%	97% (active)	86.9% (active)	21%	99% (active)	92.5% (active)	38%	99% (active)	98.4% (active)
O=C1/C(=C\c2ccccc2)CN(C(=O)CCN2CCCCC2)C/C1=C/c1ccccc1	16%	71% (active)	89.8% (active)	22%	57%	92.8% (active)	98% (active)	99% (active)	90.3% (active)	83% (active)	99% (active)	90.3% (active)	99% (active)	99% (active)	90.8% (active)	28%	74% (active)	88.8% (active)
O=C(CNc1ccccc1[N+](=O)[O-])Nn1c(-c2ccccc2)nc2ccccc2c1=O	20%	36%	59.1%	2%	33%	38.5%	17%	33%	69%	9%	35%	36%	-8%	34%	46.7%	10%	48%	75.5% (active)
CCCCCCCCCCCCCCC[N+]1(CC)CCCCC1	99% (active)	99% (active)	90.3% (active)	97% (active)	99% (active)	90.8% (active)	99% (active)	99% (active)	91.7% (active)	99% (active)	99% (active)	90% (active)	98% (active)	99% (active)	90.5% (active)	98% (active)	99% (active)	89.2% (active)
COC(=O)/C=C(\C)Nc1ccc(Cc2ccc(Cl)cc2)cc1	7%	98% (active)	98.3% (active)	-3%	99% (active)	97.8% (active)	7%	99% (active)	97.2% (active)	1%	99% (active)	97.5% (active)	-3%	98% (active)	97.5% (active)	9%	99% (active)	98.2% (active)
COC(=O)Cc1cn[nH]c1C(=O)OC	-147%	8%	9.2%	-51%	-45%	0.7%	-65%	-48%	1.7%	-66%	-52%	29.6%	-68%	-54%	-15.2%	-117%	-94%	9.75%
CC(C)(C)CC(C)(C)NCc1cc(Cl)cc(Cc2cc(Cl)ccc2O)c1O	10%	97% (active)	28.9%	9%	98% (active)	46%	8%	98% (active)	48.7%	-4%	94% (active)	16.8%	4%	98% (active)	20.4%	19%	98% (active)	78.7% (active)
Cc1nc2ccc(N=Nc3c(O)ccc4ccccc34)cc2[nH]1	-6%	30%	85.3% (active)	-7%	20%	77.1% (active)	11%	35%	91.7% (active)	-12%	17%	72.3% (active)	-4%	77% (active)	86.2% (active)	-33%	66%	82.5% (active)
Cc1cccc2c1nc1ccccc1[n+]2C	-2%	97% (active)	98.3% (active)	7%	97% (active)	97.7% (active)	-2%	97% (active)	98.5% (active)	2%	96% (active)	87.8% (active)	-2%	91% (active)	98.2% (active)	6%	95% (active)	97.5% (active)
CC(=O)O[C@H]1CC[C@@]2(C)C(CC[C@]3(C)C2CC=C2[C@@H]4CC(C)(C)CC[C@]4(C(=O)NCCN(C)C)CCC23C)C1(C)C (some centres not stated)	-3%	94% (active)	77% (active)	-2%	98% (active)	95.4% (active)	-2%	98% (active)	72.7% (active)	-4%	57%	5.3%	-2%	87% (active)	-21.4%	-2%	93% (active)	97.7% (active)
